Compounds with a hit are over-represented: about 10% of the library has one in this group of screens.
GPT2 inh: blocks human glutamate pyruvate transaminase 2; 100,000 compounds, 0.25% hits; Recombinant GPT2, coupled pyruvate oxidase/HRP Amplex Red fluorescence; AID 1671188; Potency, µM (titrated, usually from 57.7 µM), most hits filed as inhibitors; further: nearly all actives have a fitted effect of over 60% in size
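Inhibition is scored from Amplex Red fluorescence generated when pyruvate oxidase and HRP act on pyruvate released by GPT2. Reactions contain 10ng/uL enzyme, 250uM a-KG and 2mM L-alanine and run 30 min at room temperature.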
NIH3T3 tox: kills NIH 3T3 cells; NIH 3T3 viability, CellTiter-Glo ATP luminescence, 48-72 h; Potency, µM (highest dose often 96.7 µM), most hits filed as inhibitors; 94,000 compounds, 4.3% hits; AID 1345082; further: nearly all actives have a fitted effect of over 55% in size
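First NIH 3T3 cells are plated at 400 cells/well; next compound is pinned in; then plates incubate 48 or 72 hr at 37 °C; finally CellTiter-Glo is added and luminescence read after 10 min.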
HEK cytotox: HEK 293 cell cytotoxicity | HEK 293 viability, ATP luminescence (CellTiter-Glo), 48-72 h | Potency, µM (titrated, usually from 115 µM), actives largely listed as inhibitors | AID 1345083 | 94,000 compounds, 6.6% hits; further: nearly all actives have a fitted effect of over 60% in size
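Cells seeded first (HEK 293, 250 cells/well), then compound added by pintool. Incubation ran 48 or 72 hr at 37 degree Celsius. CellTiter-Glo was added and luminescence imaged after 10 min at room temperature.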
Luciferase inh: Photinus pyralis luciferase inhibition | 76,000 compounds, 2.5% hits | AID 1347043 | Potency, µM (top dose mostly 115 µM), most hits filed as inhibitors | P08659 | purified P. pyralis luciferase, luminescence, biochemical; further: nearly all actives have a fitted effect of over 65% in size
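Luminescence read by CCD imaging after purified firefly luciferase (10nM final) was added to substrate buffer holding 10uM D-luciferin and 10uM ATP, pH 7.5, pre-dosed with compound.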
NPR1 antag: blocks ANP-stimulated signaling of human Npr1 receptor. P16066. HEK293 hNpr1 GloSensor cGMP, ANP-stimulated luminescence. Potency, µM (highest dose often 46.3 µM), most hits filed as inhibitors. 76,000 compounds, 1.6% hits. AID 1347048; calls by dose curve; further: nearly all actives have a fitted effect of over 60% in size
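HEK293 cells stably expressing human Npr1 and cGMP GloSensor pGS-40F, loaded 2 h with 2% GloSensor reagent, given compound 30 min at room temperature. Luminescence read before and 20 min after 0.1 nM hNppA.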
Hits are given with their value. Unless noted, the call rests on the fitted dose curve; in most records, active means well fitted curve in the direction sought with a large enough effect; inconclusive means small, poorly fitted or top-dose-only effect, or another doubt; inactive means no such curve, though single readings can be large; an effect the other way counts as inactive or inconclusive.

Results for O=C([C@H]1CCCN1C(=O)c1ccccc1)N1CCCC(c2nc3ccncc3[nH]2)C1 (some centres undefined) ?
GPT2 inh: inactive; NIH3T3 tox: inactive; HEK cytotox: inactive

Results for O=C(Nc1ccc(Cl)cc1)N1CCN(c2ccc3nnc(C4CC4)n3n2)CC1 ?
NIH3T3 tox: 22.4µM; HEK cytotox: 35.5µM

Results for CCOCCNC(=O)C1CCCN1Cc1ccc(-c2cc(C)cc(C)c2)cc1 (centres undefined) ?
GPT2 inh: inactive; NIH3T3 tox: inconclusive; HEK cytotox: 35µM

What do the screens show for `Cc1nn(-c2ccccc2)c2c1C(C)N(C1CCN(C(=O)NC(C)C)C1)C2=O` (centres undefined)?
NIH3T3 tox: inconclusive; HEK cytotox: inactive

How did Cc1cccc(C)c1NC(=O)Cn1c(=O)n(-c2ccc(F)cc2)c(=O)c2c1cc(C)n2C do in these assays?
GPT2 inh: inactive; NIH3T3 tox: inactive; HEK cytotox: inactive; Luciferase inh: inactive; NPR1 antag: inactive

How did N#Cc1ccc(CN2CCC23Cc2ccccc2NC3=O)cc1 (centres undefined) do in these assays?
GPT2 inh: inactive; NIH3T3 tox: inconclusive; HEK cytotox: inconclusive; Luciferase inh: inactive; NPR1 antag: inactive

How did CCC(CC)C(=O)NC[C@@H]1C=C(C)[C@H](Cc2nc3ccccc3n2C)C[C@H]1C(C)C do in these assays?
GPT2 inh: inactive; NIH3T3 tox: 35.5µM; HEK cytotox: 31.6µM; Luciferase inh: inactive; NPR1 antag: inconclusive

What do the screens show for `CC1(C)[C@H]2CC[C@@H](CNC(=O)Cc3cccc(Cl)c3)[C@@H]1C2`?
GPT2 inh: inactive; NIH3T3 tox: inconclusive; HEK cytotox: 100µM; Luciferase inh: inactive; NPR1 antag: inactive

How did O=C(c1ccc(C(F)(F)F)cc1)N1CCC(C(=O)N2CCC(c3ccccc3)CC2)CC1 do in these assays?
GPT2 inh: inactive; NIH3T3 tox: inconclusive; HEK cytotox: 45µM

What do the screens show for `Cc1noc(C)c1C(=O)N1Cc2ccccc2CC2(CCCN(CC3CCNC3)C2)C1` (centres undefined)?
GPT2 inh: inactive; NIH3T3 tox: inconclusive; HEK cytotox: inactive

What do the screens show for `CCN1c2cc(C(=O)Nc3ccc(C(C)C)cc3)ccc2C(=O)N2CCCCC21` (centres undefined)?
GPT2 inh: inactive; NIH3T3 tox: inconclusive; HEK cytotox: 18µM; Luciferase inh: inconclusive; NPR1 antag: inactive

How did CC(C)c1noc(-c2cn(C3CCN(C(=O)c4ccco4)C3)nn2)n1 (centres undefined) do in these assays?
GPT2 inh: inactive; NIH3T3 tox: inconclusive; HEK cytotox: inactive; Luciferase inh: inactive; NPR1 antag: inactive

How did Clc1ccccc1C1(c2ccnc(NC3CCC3)n2)CCNCC1 do in these assays?
GPT2 inh: inactive; NIH3T3 tox: 28µM; HEK cytotox: 35µM; Luciferase inh: inactive; NPR1 antag: inactive

What do the screens show for `CC(C)CC(=O)Nc1ccc2c(c1)CCC(=O)N2CC(C)C`?
GPT2 inh: inactive; NIH3T3 tox: inactive; HEK cytotox: inconclusive; Luciferase inh: inactive; NPR1 antag: inactive

How did Cc1ccccc1OCc1nc(C2CN(C(=O)c3cc(F)ccc3F)C2)no1 do in these assays?
GPT2 inh: inactive; NIH3T3 tox: inactive; HEK cytotox: inconclusive; Luciferase inh: inactive; NPR1 antag: inactive

What do the screens show for `O=C(N[C@@H]1CN(Cc2ccc(F)cc2)C[C@H]1CO)c1ccccc1`?
GPT2 inh: inactive; NIH3T3 tox: inconclusive; HEK cytotox: inconclusive; Luciferase inh: inactive; NPR1 antag: inactive

What do the screens show for `O=C(Cc1ccc(N(Cc2cccc(F)c2)C(=O)c2ccco2)cc1)NCc1ccco1`?
GPT2 inh: inactive; NIH3T3 tox: inconclusive; HEK cytotox: 89µM; Luciferase inh: inactive; NPR1 antag: inactive

What do the screens show for `N#CC1CCN(C(=O)c2cc(-c3cccs3)c3cccn3n2)CC1`?
GPT2 inh: inactive; NIH3T3 tox: inconclusive; HEK cytotox: 79µM

How did CN(Cc1ccccc1CN1CCCC1)c1nccc(-c2ccccn2)n1 do in these assays?
GPT2 inh: inactive; NIH3T3 tox: inconclusive; HEK cytotox: inconclusive; Luciferase inh: inactive; NPR1 antag: inactive

How did CCc1cc(=O)n(CC(=O)NCc2cccc(OC)c2)c(N2CCOCC2)n1 do in these assays?
GPT2 inh: inactive; NIH3T3 tox: inactive; HEK cytotox: inactive; Luciferase inh: inactive; NPR1 antag: inactive

How did O=c1cc(N2CCOCC2)oc2c(-c3ccccc3F)nccc12 do in these assays?
GPT2 inh: inactive; NIH3T3 tox: 8.9µM; HEK cytotox: inconclusive; Luciferase inh: inactive; NPR1 antag: inactive

Assay outcomes deposited in PubChem BioAssay by National Center for Advancing Translational Sciences (NCATS).
